Measurements taken from PMC4336329 (PLoS ONE, 2015).
About 14,000 (4.5%) of roughly 310,000 compounds showed an effect of 50% or more. The effect is printed as a negative number. Only a selection was taken, and strong results are over-represented in it overall.

The compounds below were run against human ether-à-go-go-related gene (hERG) potassium channel (human, UniProt Q12809) (assay: primary screen, population patch clamp on CHO cells stably expressing hERG; higher = less effect of the substance).
human ether-à-go-go-related gene (hERG) potassium channel, sequence (Q12809 whole entry, looked up): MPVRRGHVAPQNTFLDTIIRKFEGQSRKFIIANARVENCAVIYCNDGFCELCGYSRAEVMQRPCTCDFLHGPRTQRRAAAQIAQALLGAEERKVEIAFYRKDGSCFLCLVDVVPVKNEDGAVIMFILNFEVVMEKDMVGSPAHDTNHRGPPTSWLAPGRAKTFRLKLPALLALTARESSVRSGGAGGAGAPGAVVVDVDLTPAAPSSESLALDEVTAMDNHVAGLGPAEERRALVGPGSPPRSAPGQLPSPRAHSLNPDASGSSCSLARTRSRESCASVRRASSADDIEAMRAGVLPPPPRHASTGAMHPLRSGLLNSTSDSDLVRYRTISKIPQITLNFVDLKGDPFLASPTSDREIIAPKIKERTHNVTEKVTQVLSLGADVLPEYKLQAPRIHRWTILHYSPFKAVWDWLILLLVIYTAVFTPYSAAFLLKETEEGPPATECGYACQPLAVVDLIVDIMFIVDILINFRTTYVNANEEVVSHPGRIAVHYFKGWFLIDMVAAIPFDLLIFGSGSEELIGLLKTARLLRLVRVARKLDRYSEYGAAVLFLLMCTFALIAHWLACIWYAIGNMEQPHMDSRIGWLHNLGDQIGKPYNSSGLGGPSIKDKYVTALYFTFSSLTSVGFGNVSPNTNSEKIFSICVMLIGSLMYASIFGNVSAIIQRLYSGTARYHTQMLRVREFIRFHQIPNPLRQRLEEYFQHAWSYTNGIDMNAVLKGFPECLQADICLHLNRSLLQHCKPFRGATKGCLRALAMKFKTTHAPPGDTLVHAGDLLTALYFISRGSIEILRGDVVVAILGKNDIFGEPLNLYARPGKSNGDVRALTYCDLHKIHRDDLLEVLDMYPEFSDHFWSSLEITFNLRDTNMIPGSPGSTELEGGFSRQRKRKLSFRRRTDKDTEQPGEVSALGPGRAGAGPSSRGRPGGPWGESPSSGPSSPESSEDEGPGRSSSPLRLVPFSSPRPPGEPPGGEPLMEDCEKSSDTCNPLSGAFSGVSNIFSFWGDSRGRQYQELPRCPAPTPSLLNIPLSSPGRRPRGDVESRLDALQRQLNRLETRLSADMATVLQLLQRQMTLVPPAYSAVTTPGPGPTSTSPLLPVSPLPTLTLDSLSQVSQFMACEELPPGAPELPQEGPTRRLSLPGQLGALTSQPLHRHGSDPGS
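Also: peak tail current of the secondary pulse compared with the same well before compound.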

Row | SMILES | hERG current change (%, negative = inhibition) at 10uM [%]
1 | O=C(C1CCCCC1)N1CCN(c2ccccc2F)CC1 | -7.04
2 | O=C1NCC(COc2ccc([N+](=O)[O-])cc2)O1 (centres unmarked) | -78.4
3 | COc1ccc2[nH]cc(C(=O)C(=O)N3CCCCC3)c2c1 | 5.35
4 | CSc1cccc(NC(=O)C2CCN(C(=O)c3ccccc3C)CC2)c1 | -18.7
5 | COc1cc2c(cc1OC)C(C)N(S(=O)(=O)c1ccc(C)cc1)CC2 (centres unmarked) | -15
6 | CC1CC(C)CN(CCOCCSc2ccccc2)C1.O=C(O)C(=O)O (centres unmarked) | -45.1
7 | O=C(CN1C2CCCC1CC(NC(=O)c1ccccc1)C2)NC1CC1 (centres unmarked) | 26.9
8 | CCc1ccccc1NC(=O)c1ccc(-c2csc(C)n2)cc1 | -12.4
9 | Cc1ccccc1C(=O)Nc1ccc(C(=O)N/N=C/c2ccc(O)c(Br)c2)cc1 | -2.99
10 | Cc1ccc2cc(C#N)c(N3CCN(C)CC3)nc2c1 | 2.75
11 | O=c1c2c3c(sc2[nH]c(=S)n1Cc1ccco1)CCC3 | 6.17
12 | FC(F)Oc1ccc(-n2cc(-c3ccc(Cl)cc3)[n+]3c2CCCCC3)cc1.[Br-] | -78.3
13 | O=C(NC1CCSc2ccccc21)c1cccc([N+](=O)[O-])c1 (centres unmarked) | -21.1
14 | CC(C)CC(=O)O/N=C1\C(=O)N(Cc2ccc(Cl)cc2)c2ccc([N+](=O)[O-])cc21 | -36.1
15 | CCCCN(C)Cc1c(C)[nH]c2ccc(Cl)cc2c1=O | -55.3
16 | CN(C)C1(CNC(=O)C2CCN(S(=O)(=O)c3ccccc3C(F)(F)F)CC2)CCCCC1 | -29.8
17 | Cl.N=c1n(Cc2ccc(Cl)cc2)c2ccccc2n1CC(O)c1ccco1 (centres unmarked) | -64.1
18 | Cn1cnc2c1c(=O)n(CC(O)CO)c(=O)n2C (centres unmarked) | 23
19 | COCC(=O)N1CCC(Oc2ccc(C(=O)N(C)CCCC3CCCC3)cc2)CC1 | -26.9

Row | SMILES | hERG current change (%, negative = inhibition) at 10uM [%]
20 | CC(C)Oc1ccc(N2CC(C(=O)Nc3ccccc3C(=O)NC3CC3)CC2=O)cc1 (centres unmarked) | -66.2
21 | Cc1cc(N2CCN(C)CC2)nc2ccc(NC(=O)c3ccc4c(c3)OCO4)cc12 | -62.2
22 | FC(F)(F)C1CCCN(c2nsc3ccccc23)C1 (centres unmarked) | 19.1
23 | COc1cc(SC)ccc1C(=O)N1CCN(Cc2ccc3c(c2)OCO3)CC1 | -34.3
24 | Cn1c(N)c(C(=O)CSc2nc3ccccc3c(=O)n2CCCN2CCOCC2)c(=O)n(C)c1=O | 2.7
25 | CCOC(=O)C1(Cc2cccc(OC)c2)CCN(Cc2ccon2)CC1 | 1.68
26 | O=C(/C=C/c1ccc(Cl)cc1)N1CCN(c2ccc([N+](=O)[O-])c(N3CCOCC3)c2)CC1 | -72.4
27 | CN(C)c1nc(N)nc(-c2nc3ccccc3s2)n1 | -3.77
28 | COc1cc(O)oc1C=Nc1ccccc1 | -18.3
29 | COc1ccc(-n2nc3c(c2NC(=O)COc2cccc(OC)c2)CS(=O)(=O)C3)cc1 | -29.5
30 | CN(CCC#N)C(=O)COC(=O)[C@H](Cc1ccccc1)N1C(=O)c2ccccc2C1=O | -2.25
31 | CCOC(=O)C1CCN(C(=O)COC(=O)CSc2ccc([N+](=O)[O-])cc2)CC1 | -39.5
32 | CCN(CC(=O)Nc1c(C(=O)OC)[nH]c2ccc(C)cc12)c1ccc2c(c1)OCO2 | 2.19
33 | COc1cccc(Nc2cc(C)c3ccccc3n2)c1 | 6.21
34 | Cc1ccc(C2=NN3C(C(=O)c4ccccc4)Oc4ccccc4C3C2)cc1 (centres unmarked) | 0.487
35 | COc1ccc(C)cc1S(=O)(=O)NCCc1ccccc1 | -28.3
36 | COc1cccc(CN2CC(C(=O)NCCCc3ccc(C)cc3)CCC2=O)c1 (centres unmarked) | -28.4
37 | CCC(C)C(NC(=O)C1CCC(C)CC1)C(=O)NC(C(=O)OC)C(C)C (centres unmarked) | -0.903
38 | Cn1nc(C(=O)NC2CCCCC2)c2c1-c1ccccc1S(=O)(=O)C2 | 11.7

Row | SMILES | hERG current change (%, negative = inhibition) at 10uM [%]
39 | CC1(C)Cc2c(C#N)c(N3CCOCC3)nc(-c3ccccc3)c2CO1 | -12.1
40 | C=CCn1c(COc2cccc(C)c2)nnc1SCn1nnc2ccccc2c1=O | -5.37
41 | CC(C)c1nnc(NC(=O)C2CCCN2S(=O)(=O)c2ccc(Cl)cc2)s1 (centres unmarked) | 7.71
42 | CCCn1cc(CN2CCCC(C(=O)c3cccc(OC)c3)C2)c(C)n1 (centres unmarked) | -51
43 | COc1ccc(Nc2cc(C)c3ccc(O)cc3n2)cc1 | -58.4
44 | C/C(=N\NC(=O)c1ccccc1O)c1ccc(Br)s1 | 11
45 | C/C(=N\O)C(=O)NCCN1CCCCC1 | -10.2
46 | Cc1ccc(NC(=O)c2ccc3c(=O)n4c(nc3c2)CCCCC4)cc1F | -24.6
47 | O=C(NCCc1ccc(Cl)cc1)C1CC(=O)N(CCc2ccccc2)C1 (centres unmarked) | -62
48 | O=C(CCC1CCN(Cc2ccccc2Cl)CC1)NC1CC1 | -23.2
49 | Cc1ccccc1NC(=S)NC(NC(=O)CF)C(Cl)(Cl)Cl (centres unmarked) | 2.77
50 | O=C(Nc1cccc(F)c1)Nc1ccnn1C1CCN(C(=O)c2ccccn2)CC1 | 14.2
51 | O=C(C1=COCCO1)N1CCN(C(c2ccccc2)c2ccccc2)CC1 | -7.48
52 | O=C(CCCOc1ccccc1)NCCc1ccccc1 | -3.36
53 | O=[N+]([O-])c1ccc(OCC(O)CN(C2CCCCC2)C2CCCCC2)cc1 (centres unmarked) | -75.8
54 | Cc1nn(C)c2ncc(C(N)=O)c(Oc3ccc(Cl)cc3)c12 | 7.24
55 | O=C(O)c1ccc(-n2nnnc2SCc2ccccc2)cc1 | 8.05
56 | CCCCN(C(=O)c1ccc(Cl)cc1)C1CC2CCC(C1)N2C.Cl (centres unmarked) | -47.4
